Experimental data as given in the supplement of paper PMC10127200.
Counter-ions that a name gives are not always drawn.

How the values were obtained:
Test in all cases: Euclidean distance of Cell Painting phenotypic profile (signed KS, 77 features) to DMSO centroid (dimensionless distance); 5 or 10 uM (library dependent); higher = stronger phenotypic change vs DMSO (phenoactivity)
Settings in all cases: 48 h
786-O = test system: 786-O
Summary of the method: (§1)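 Phenoactivity is defined as the Euclidean distance from a compound profile to the median vehicle profile. Each profile comprised 77 Harmony features, scored as signed Kolmogorov-Smirnov statistics versus same-plate vehicle wells, then plate-position corrected, correlation-weighted and replicate-averaged at the top dose. Five cancer lines and one healthy fibroblast line were exposed to library compounds for 48 h at 10 or 5 uM (0.1% DMSO final).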

A549 = test system: A549
Summary of the method: as §1

DU145 = test system: DU145
Summary of the method: as §1

FB = test system: FB
Summary of the method: as §1

HEPG2 = test system: HEPG2
Summary of the method: as §1

OVCAR4 = test system: OVCAR4
Summary of the method: as §1

| Compound | Euclidean distance (786-O) | Euclidean distance (A549) | Euclidean distance (DU145) | Euclidean distance (FB) | Euclidean distance (HEPG2) | Euclidean distance (OVCAR4) |
| --- | --- | --- | --- | --- | --- | --- |
| NC(=NCCCCCCN=C(N)N=C(N)Nc1ccc(Cl)cc1)N=C(N)Nc1ccc(Cl)cc1 [Chlorhexidine?2HCl] | 2.98 | 3.13 | 2.18 | 1.67 | 2.59 | 2.56 |
| O=C(O)[C@H](O)Cc1ccc(O)c(O)c1 [Danshensu] | 1.51 | 1.33 | 0.736 | 0.877 | 1.33 | 1.65 |
| S=P(N1CC1)(N1CC1)N1CC1 [Thiotepa] | 2.52 | 3.76 | 2.03 | 2.35 | 2.68 | 3.07 |
| O=C(O)c1ccccc1 [Benzoic Acid] | 1.39 | 1.16 | 1.58 | 0.886 | 1.6 | 0.868 |
| CCOCC(O)COc1ccc(NC(=O)CC[S+](C)C)cc1 (centres undefined) [Suplatast Tosylate] | 1.48 | 1.01 | 1.47 | 1.14 | 0.648 | 1.13 |
| N=C(N)NC(=O)c1nc(Cl)c(N)nc1N [Amiloride HCl] | 1.05 | 0.988 | 0.844 | 0.922 | 1.33 | 0.94 |
| COc1cc2c(Oc3ccc4[nH]c(C)cc4c3F)ccnc2cc1OCC1(N)CC1 [Anlotinib (AL3818) dihydrochloride] | 3.26 | 3.7 | 2.73 | 3.46 | 3.11 | 3.17 |
| CCC[S+]([O-])c1ccc2[nH]c(NC(=O)OC)nc2c1 (centres undefined) [Albendazole Oxide] | 1.29 | 1.23 | 0.768 | 0.918 | 0.943 | 1.26 |
| CC(COc1ccccc1Cc1ccccc1)N1CCCCC1 (centres undefined) [Benproperine phosphate] | 1.67 | 1.63 | 1.72 | 1.18 | 1.58 | 1.42 |
| CN1CC2c3ccccc3Oc3ccc(Cl)cc3C2C1 (centres undefined) [Asenapine] | 1.1 | 0.811 | 0.805 | 1.19 | 1.03 | 0.94 |
| Oc1ccc(Nc2nc(-c3ccc(Cl)cc3)cs2)cc1 | 1.72 | 2.03 | 1.54 | 2.15 | 2.49 | 1.41 |
| [O-][n+]1cccc(-c2nc3c(Cl)cccc3cc2[C@@H](Nc2ncnc3cccnc23)C(F)(F)F)c1 [Seletalisib (UCB-5857)] | 1.2 | 0.825 | 1.4 | 1.69 | 1.73 | 2.03 |
| O=C(O)C1(c2ccc(-c3ccc(Cl)c(Cl)c3)c(F)c2)CC1 | 0.785 | 1.02 | 1.42 | 1.35 | 1.17 | 1.72 |
| c1cnc(NCc2ccc(CNc3ncccn3)cc2)nc1 | 1.17 | 0.784 | 0.977 | 0.642 | 0.488 | 1.22 |
| COCC1=C(C(=O)OC(C)OC(=O)OC(C)C)N2C(=O)[C@@H](NC(=O)/C(=N\OC)c3csc(N)n3)[C@H]2SC1 (some centres undefined) [Cefpodoxime proxetil] | 1.25 | 0.683 | 0.813 | 1.04 | 0.687 | 0.958 |
| Cc1cccc(C)c1OCC(=O)N[C@@H](Cc1ccccc1)[C@@H](O)C[C@H](Cc1ccccc1)NC(=O)[C@H](C(C)C)N1CCCNC1=O [Lopinavir] | 2.06 | 1.69 | 1.44 | 1.1 | 0.896 | 1.92 |
| CCN1CCN(Cc2ccc(-c3cc4c(N[C@H](C)c5ccccc5)ncnc4[nH]3)cc2)CC1 | 2.34 | 3.77 | 1.92 | 2.96 | 1.73 | 1.02 |
| CC[C@H]1OC(=O)[C@H](C)[C@@H](O[C@H]2C[C@@](C)(OC)[C@@H](O)[C@H](C)O2)[C@H](C)[C@@H](O[C@@H]2O[C@H](C)C[C@H](N(C)C)[C@H]2O)[C@](C)(OC)C[C@@H](C)C(=O)[C@H](C)[C@@H](O)[C@]1(C)O [Clarithromycin] | 0.952 | 0.722 | 0.938 | 0.905 | 0.629 | 0.909 |
| COc1ccc(NS(=O)(=O)c2ccc(N)cc2)nn1 [Sulfamethoxypyridazine] | 0.978 | 0.771 | 1.02 | 1.64 | 0.55 | 1.05 |
| CCc1cc(/C(C)=N/OCc2ccc(C3CCCCC3)c(C(F)(F)F)c2)ccc1CN1CC(C(=O)O)C1 [BAF312 (Siponimod)] | 1.61 | 1.05 | 1.31 | 0.66 | 0.538 | 1.25 |
| CC1COc2c(N3CCN(C)CC3)c(F)cc3c(=O)c(C(=O)O)cn1c23 (centres undefined) [Ofloxacin] | 1.01 | 0.65 | 0.81 | 0.702 | 0.545 | 1.25 |
| Cc1c(NC(=O)OC[C@@H]2COCCN2)cn2ncnc(Nc3ccc4c(cnn4Cc4cccc(F)c4)c3)c12 | 2.06 | 1.47 | 1.13 | 1.52 | 1.28 | 0.963 |
| CN1CCN(CCCN2c3ccccc3Sc3ccc(C(F)(F)F)cc32)CC1 [Trifluoperazine 2HCl] | 2.52 | 2.25 | 1.58 | 2.19 | 3.04 | 1.8 |
| CCN(CC)CC(=O)Nc1c(C)cccc1C [Lidocaine] | 1.65 | 0.785 | 1.51 | 0.913 | 0.435 | 1.11 |
